# GALC G270D act: raises human GALC G270D mutant activity in cells; 145M-Twi-hGALC-G270D cells, HMU-beta-Gal fluorescence, 48 h; Potency, µM (top dose mostly 57.5 µM), hits mostly activators; actives 0.1% (n = 45,000); AID 1159614; further: 0% is about no effect; nearly all actives have a fitted effect of over 65% in size
#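 qHTS, 1536-well; 145M-Twi-hGALC-G270D cells (WT line also made) in DMEM/F12 + 10% FBS; compound incubation on live cells; HMU-β-gal 0.1 mM final, pH 5.2, NaTC; carbonate stop; fluorescence increase = enhanced residual activity.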
# HTT-AS act: HTT-AS promoter activation. HEK293 HTT-AS promoter firefly luciferase reporter, 24 h; response scale: percent change from vehicle, -100% = no light. Potency, µM (doses to about 57.5 µM), for inactives: at the top dose activity change, positive = activation, usual class: activators. actives 0.24% (n = 48,000). AID 1508624; further: nearly all actives have a fitted effect of over 55% in size
#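 Luminescence was read after Dual-Glo reagent and a 10 min room-temperature incubation. Values were normalized to vehicle (0% activity) and zero RLU (-100% activity). Reporter HEK293 cells had been exposed to compounds (up to 57.5 uM final) for 24 h.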
# HTT prom inh: inhibits huntingtin promoter activity; HEK293 HTT promoter firefly luciferase reporter, 24 h; Potency, µM (series often up to 57.5 µM), for the others: at the top dose activity change, negative = inhibition, usual class: inhibitors; actives 0.93% (n = 48,000); AID 1508623; further: nearly all actives have a fitted effect of over 50% in size
#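 HEK293 luciferase promoter-reporter cells (2,500/well) plated 24 h, then compounds added at up to 57.5 uM final for 24 h at 37 °C. Firefly luminescence by Dual-Glo, normalized to vehicle (0%) and zero RLU (-100%).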
# NTMT1 inh: inhibitors of human N-terminal methyltransferase NTMT1; Q9BV86; NTMT1 MTase-Glo SAH luminescence, purified enzyme; Potency, µM (top dose mostly 114 µM), for inactives: at the highest dose activity change, negative = inhibition, hits mostly inhibitors; actives 2.5% (n = 59,000); AID 1645870;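 further: plate controls were DMSO vehicle for no effect and no enzyme for full effect; nearly all actives have a fitted effect of over 65% in size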
# Target sequence (Q9BV86 whole entry, looked up): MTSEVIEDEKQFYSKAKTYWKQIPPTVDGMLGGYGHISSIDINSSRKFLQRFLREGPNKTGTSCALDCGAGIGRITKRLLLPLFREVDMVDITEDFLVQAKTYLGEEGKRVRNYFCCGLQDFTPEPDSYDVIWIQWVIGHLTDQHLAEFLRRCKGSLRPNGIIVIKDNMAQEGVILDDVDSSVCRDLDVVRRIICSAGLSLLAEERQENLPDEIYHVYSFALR
# An asterisk follows results filed as active; i = inactive; ? = inconclusive; / = no result shown; ! = not confirmed by another sample; [ ] = remark or other dose. Shown are actives, neighbours in structure and some others; about 2.7% of the full set was active somewhere. The call rests on the fitted dose curve; in most records, active means well fitted curve in the direction sought with a large enough effect; inconclusive means small, poorly fitted or top-dose-only effect, or another doubt; inactive means no such curve, though single readings can be large; an effect the other way counts as inactive or inconclusive. Potency means the concentration at half of the fitted maximal effect.
SMILES,GALC G270D act,HTT-AS act,HTT prom inh,NTMT1 inh
CC(=O)OC1C(O)/C(C)=C\C2C(OC(=O)c3ccccc3)C(C)CC2(OC(C)=O)C(OC(C)=O)C(C)/C=C/C(C)(C)C1OC(C)=O (stereo unspecified),/,/,/,5.4%[12.6 µM]
COC(=O)c1ccc(NC(=O)CCc2c(C)nc3c(c2C)c(=O)n(C)c(=O)n3C)cc1,i,-12.5%,-9.5%,3.4%
CC(=O)Nc1sc2c(c1-c1ccc(F)cc1)CCNC2,/,/,/,-5.3%
N[C@@H](Cc1cc(I)c(O)c(I)c1)C(=O)O,i,-6.3%,0.3%,14.1µM*
C/C=C/C=C/C(=O)N1CC[C@]23c4ccccc4N[C@H]4N(C)c5cccc6c5[C@@]42CCN([C@H]6C2OC2(C)C)[C@H]13 (stereo partly specified),/,/,/,4.5%[29.8 µM]
Cc1nc2cc(-c3ccccc3)nn2c(C)c1CCC(=O)NCCc1ccccc1,i,-74.0%,7.08µM*,7.9%
CCn1c(CNC(=O)C23CC4CC(CC(C4)C2)C3)nnc1SCC(=O)Nc1ccc(C)cc1,i,-26.7%,-32.0%,9.8%
O=C(COc1ccc(Cl)cc1)Nc1sc2c(c1C(=O)Nc1cccc(Cl)c1)CCCC2,i,-10.0%,-4.4%,25.1µM*
Cc1ccccc1-c1noc(-c2cc3ccccc3oc2=O)n1,i,2.51µM*,109.6%,-7.5%
O=C1CCCC2=C1C(c1[nH]ncc1Cl)N=C(Nc1nc3cc([S+](=O)([O-])N4CCOCC4)ccc3o1)N2 (stereo unspecified),/,/,/,-2.7%[57.5 µM]
CC(=O)NC(C)c1cnc(-c2cnc(Oc3ccc(OC(C)C)cc3)s2)s1 (stereo unspecified),/,/,/,-0.4%[57.5 µM]
C=C1CCC(OC(C)=O)C2(C)CC3(O)OC(=O)C(C)=C3CC12 (stereo unspecified),/,/,/,-11.5%[57.5 µM]
CN1C(=O)N[C@H](Cc2c[nH]c3c(Cl)cccc23)C1=O,/,/,/,5.5%
COc1cc(O)c(C(CC(=O)N2CCCC(C)C2)c2ccc(C)cc2)c(OC)c1 (stereo unspecified),/,/,/,18.4%
CCOc1c(CC2C(=O)Nc3ccc(Br)cc32)cccc1OC (stereo unspecified),i,-42.3%,?,-5.3%
C=CCn1c(=O)c2cnc(Nc3ccc(N4CCN(C)CC4)cc3)nc2n1-c1cccc(C(C)(C)O)n1,/,-38.1%,?,39.8µM*!
Cc1cccc(NC(=O)Cn2c(=O)oc3cc(S(=O)(=O)N4CCCCCC4)ccc32)c1,i,-50.4%,10µM*,-1.0%
CCN(CC)S(=O)(=O)c1ccc2c(c1)c(=O)c(C(=O)N(C)Cc1ccccc1)cn2C,25.1µM*,-2.7%,5.8%,5.8%
CCC[C@H](NC(=O)[C@@H]1[C@H]2CCC[C@H]2CN1C(=O)[C@@H](NC(=O)[C@@H](NC(=O)c1cnccn1)C1CCCCC1)C(C)(C)C)C(=O)C(=O)NC1CC1,/,/,/,44.7µM*
CCc1ccc(NC(=O)c2ccc(F)c(S(=O)(=O)N3CCC(C)CC3)c2)cc1,i,-35.9%,4.47µM*,-2.0%
CC(C)c1nn2c(=O)cc(COC(=O)c3ccccc3Cl)nc2s1,i,?,24.7%,-6.6%
Cc1ccc(OCCn2c(CCNC(=O)c3ccc(C)cc3)nc3ccccc32)cc1,/,/,/,2.2%[57.5 µM]
Cc1ccc(C(=O)Nc2cccc3cccnc23)cc1Cl,i,8.91µM*,58.2%,?
CCN(CC)c1ccc(C(=C2C=CC(=[N+](CC)CC)C=C2)c2cc(S(=O)(=O)O)ccc2S(=O)(=O)[O-])cc1,i,-55.8%,?,28.2µM*
CCC(NC(=O)CC(NC(=O)C(CO)NC(=O)C(CC)NC(=O)c1ccc[nH]1)c1ccccc1)C(=O)O (stereo unspecified),/,/,/,16.1%[12.6 µM]
SMILES,GALC G270D act,HTT-AS act,HTT prom inh,NTMT1 inh
CC(=O)Nc1ccc(NC(=O)c2cc(-c3ccc4c(c3)OCCO4)on2)cc1,i,?,8.8%,-1.5%
Brc1c(Br)c(Br)c2n[nH]nc2c1Br,/,/,/,11.2µM*
Cc1ccc(C)c(N2CCN(C(=O)C3CCN(c4nc(-c5ccc(C(C)C)cc5)no4)CC3)CC2)c1,i,-93.2%,0.112µM*,-1.2%
CC(C)(O)C1CC(=O)C2(C)C(CCC3(C)C(c4ccoc4)OC(=O)C4OC432)C12CCC(=O)OC2 (stereo unspecified),/,/,/,11.6%[29.8 µM]
O=C(CNC(=O)C1CCCCCC1)OC(C(=O)Nc1cc(C(F)(F)F)ccc1Cl)c1ccccc1 (stereo unspecified),/,/,/,9.4%
CCCCc1ccc(-n2nc3cc(C)c(NC(=O)Cc4ccccc4)cc3n2)cc1,i,-2.3%,1.8%,79.4µM*
O=C(Nc1cccc(Cl)c1)c1c(NC(=O)C(F)(F)F)sc2c1CCCC2,i,-94.1%,1.78µM*,8.91µM*
CCc1ccc(NC(=O)c2ccc(F)c(S(=O)(=O)N3CCc4ccccc4C3)c2)cc1,i,-19.7%,25.1µM*,-6.2%
CCn1cc2nc(SCC(=O)Nc3ccc(C)cc3C)n(Cc3ccc(C)cc3)c(=O)c2n1,i,-34.7%,?,89.1µM*
Oc1c(I)cc(Cl)c2cccnc12,i,-4.6%,-12.1%,50.1µM*
O=c1c2ccccc2nc2sc(Nc3ccc4c(c3)CNC4)nn12,/,/,/,50.1µM*
Cc1noc(/C=C/c2ccco2)c1S(=O)(=O)N1CCC(C(=O)Nc2ccc(F)c(Cl)c2)CC1,i,-45.3%,31.6µM*,6.4%
Cc1nc([C@](C)(O)CO)sc1-c1cnc(N)c(O[C@H](C)c2cc(F)ccc2-n2nccn2)c1,/,/,/,-3.2%[57.5 µM]
Cc1ccc(NC(=O)c2c(NC(=O)C(F)(F)F)sc3c2CCCCC3)cc1,i,-94.5%,1.41µM*,-24.5%
COc1ccc(CNc2oc(-c3ccc(COc4ccccc4C)o3)nc2C#N)cc1,i,-63.5%,20µM*,-3.2%
COc1nc2ccc(Br)cc2cc1[C@@H](c1ccccc1)[C@@](O)(CCN(C)C)c1cccc2ccccc12,/,/,/,-1.0%[57.5 µM]
O=S(=O)(Nc1nccs1)c1ccc(NCc2cccc(Br)c2O)cc1,/,/,/,-7.1%
CC(=O)Nc1sc2c(c1-c1nc3ccccc3s1)CNC2,/,-40.3%,?,79.4µM*!
O=C(NCCN1CCCCC1)c1ccc(Cn2c(SCc3ccccc3)nc3cccnc32)cc1,i,?,48.5%,39.8µM*
O=C(Nc1ccccc1C(F)(F)F)c1ccc(F)c(S(=O)(=O)N2CCc3ccccc3C2)c1,i,-24.3%,?,5.9%
Cc1cc2nc(-c3cccc(NC(=O)COc4ccc(C(C)C)cc4)c3)oc2cc1C,i,1µM*,74.3%,-0.7%
CC(C)(C)C(=O)N1CCN(c2cccc(Nc3nn4c(=O)c5ccccc5nc4s3)c2)CC1,/,/,/,4.6%
CCOc1ccc(CNC(=O)C2CCN(c3nnc(-n4c(C)ccc4C)s3)CC2)cc1,i,-41.0%,14.1µM*,-4.2%
Cn1cnc(S(=O)(=O)N2CCC(C(=O)N3CCN(c4cccc(C(F)(F)F)c4)CC3)CC2)c1,i,-5.7%,-15.7%,-4.9%
Cc1ccc(-n2ncc3c(NCCCN4CCOCC4)ncnc32)cc1C,i,-47.6%,?,50.1µM*

# Screens deposited in PubChem BioAssay by National Center for Advancing Translational Sciences (NCATS).
